Reference: PubChem BioAssay (NCATS)
Where “and” joins values, the source holds several entries; their conditions need not be identical. Equal entries are not always repeated. Inconclusive results are not listed. Calls of active or inactive are those of the source. Unless noted, calls follow the shape of the dose curve; as a rule, active = well fitted curve in the direction sought with a large enough effect; inconclusive = small, poorly fitted or top-dose-only effect, or another doubt; inactive = no such curve, though single readings can be large; an effect the other way counts as inactive or inconclusive.

Key:
[1] = Cell Viability qHTS for small molecule stabilizers of the endoplasmic reticulum resident proteome (AID 1508629); conditions: cell viability counter-screen, 100 nM thapsigargin for final 4 h;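 also: human SH-SY5Y neuroblastoma cells carrying the GLuc-SERCaMP reporter; compound exposure about 46 h in total before the viability read; % is scaled to controls: 0 for no effect and ±100 for the full control effect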
[2] = Primary qHTS for inhibitors of nuclear receptor binding SET domain protein 2 (NSD2) in an isogenic RCH-ACV NSD2 p.E1099K mutant (9B) (AID 1645876); conditions: RCH-ACV NSD2 E1099K (9B) viability, CellTiter-Glo, 72 h; series mostly up to 44.9 µM; also: nearly all actives have a fitted effect of over 70% in size; also: potency is read from the fitted curve at half-maximal effect
[3] = Primary qHTS for small molecule stabilizers of the endoplasmic reticulum resident proteome: Secreted ER Calcium Modulated Protein (SERCaMP) assay (AID 1508630); conditions: SH-SY5Y GLuc-SERCaMP (Gaussia luciferase released on ER calcium loss) secretion, thapsigargin, luminescence; series mostly up to 38.4 µM; also: % is scaled to controls: 0 for no effect and ±100 for the full control effect
Method in brief: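 GLuc-SERCaMP-expressing SH-SY5Y cells, pretreated 16 h with compound, are challenged with thapsigargin to empty ER calcium stores; after 4 h, coelenterazine is added directly to the medium and luminescence is imaged.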

[4] = A High-Content qHTS Against Drug Library for the Identification of Small Molecules that Inhibit DYT1 Early Onset Primary Dystonia-Associated Cell Pathology (AID 1645839; calls by dose curve); conditions: HEK293 Flp-In EGFP-delE TorsinA, punctate imaging, 48 h; series mostly up to 46.1 µM
Method in brief: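 In this high-content image screen, delE TorsinA mislocalization in inducible Flp-In 293 cells is scored as %pathology, with cell count serving as the counterscreen. Compound exposure lasts 48 h under tetracycline induction in reduced-serum medium.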

[5] = biological target: Cytochrome P450 2D6 (Homo sapiens) (UniProt P10635); assay: Cytochrome P450 family 2 subfamily D member 6 (CYP2D6) small molecule antagonists: luciferase biochemical (cell-free) qHTS assay (AID 1645840; active = well fitted curve in the direction sought with a large enough effect in the repeat runs; an effect the other way counts as inactive or inconclusive; also: nearly all actives have a fitted effect of over 55% in size; also: potency is read from the fitted curve at half-maximal effect); conditions: P450-Glo CYP2D6 enzyme, luciferin luminescence, 1 h; series mostly up to 57.4 µM
Cytochrome P450 2D6 (Homo sapiens), sequence (P10635 whole entry, looked up): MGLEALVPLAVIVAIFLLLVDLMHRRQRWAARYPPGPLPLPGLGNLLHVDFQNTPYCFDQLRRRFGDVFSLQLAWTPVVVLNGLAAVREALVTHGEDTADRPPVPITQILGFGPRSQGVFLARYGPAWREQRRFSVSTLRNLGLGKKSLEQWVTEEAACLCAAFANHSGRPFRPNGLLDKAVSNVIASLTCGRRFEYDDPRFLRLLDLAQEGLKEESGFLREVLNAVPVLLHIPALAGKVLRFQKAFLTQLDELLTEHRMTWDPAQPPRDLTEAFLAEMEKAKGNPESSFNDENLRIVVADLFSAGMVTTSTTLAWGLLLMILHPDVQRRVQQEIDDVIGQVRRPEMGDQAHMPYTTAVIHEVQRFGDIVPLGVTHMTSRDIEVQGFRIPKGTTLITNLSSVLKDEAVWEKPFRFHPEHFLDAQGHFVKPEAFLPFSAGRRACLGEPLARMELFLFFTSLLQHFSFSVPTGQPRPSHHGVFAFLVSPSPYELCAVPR
Method in brief: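 P450-Glo luminescent screen: recombinant CYP2D6 enzyme–proluciferin substrate mix preincubated with compound 10 min at room temperature, then NADPH regeneration added for 1 h at room temperature. Detection reagent added for 20 min; luciferin light read as relative luminescence units.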

[6] = biological target: Cytochrome P450 2C9 (Homo sapiens) (UniProt P11712); assay: Cytochrome P450 family 2 subfamily C member 9 (CYP2C9) small molecule antagonists: luciferase biochemical (cell-free) qHTS assay (AID 1645842; active = well fitted curve in the direction sought with a large enough effect in the repeat runs; an effect the other way counts as inactive or inconclusive; also: nearly all actives have a fitted effect of over 55% in size; also: potency is read from the fitted curve at half-maximal effect); conditions: P450-Glo CYP2C9 enzyme assay, luciferin luminescence; series mostly up to 57.4 µM
Cytochrome P450 2C9 (Homo sapiens), sequence (P11712 whole entry, looked up): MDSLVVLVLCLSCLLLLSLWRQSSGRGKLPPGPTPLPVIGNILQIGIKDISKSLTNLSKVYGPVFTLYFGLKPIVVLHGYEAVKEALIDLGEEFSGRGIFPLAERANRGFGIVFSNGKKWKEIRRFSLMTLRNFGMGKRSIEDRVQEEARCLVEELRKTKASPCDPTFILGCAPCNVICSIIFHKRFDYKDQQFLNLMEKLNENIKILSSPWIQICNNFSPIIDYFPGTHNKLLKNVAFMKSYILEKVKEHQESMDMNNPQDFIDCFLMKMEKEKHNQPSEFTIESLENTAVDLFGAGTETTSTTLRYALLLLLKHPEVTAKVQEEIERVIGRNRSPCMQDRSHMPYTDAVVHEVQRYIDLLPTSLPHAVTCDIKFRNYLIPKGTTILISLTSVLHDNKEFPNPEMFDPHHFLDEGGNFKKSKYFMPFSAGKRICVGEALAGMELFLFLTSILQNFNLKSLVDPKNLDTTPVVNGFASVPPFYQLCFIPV
Method in brief: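 Luminescence, after 20 min with luciferin detection reagent, reflected CYP2C9 turnover during a 1 h NADPH-driven reaction at 37C. Enzyme-substrate mix contained 0.4% bovine serum albumin and was preincubated with compound 10 min at room temperature.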

[7] = Primary qHTS for inhibitors of nuclear receptor binding SET domain protein 2 (NSD2) in an RCH-ACV wild type WT cells (2C) (AID 1645877); conditions: RCH-ACV (leukaemia line) NSD2 WT (2C) viability, CellTiter-Glo, 72 h; series mostly up to 44.9 µM; also: nearly all actives have a fitted effect of over 70% in size; also: potency is read from the fitted curve at half-maximal effect
[8] = biological target: Cytochrome P450 3A4 (Homo sapiens) (UniProt P08684); assay: Cytochrome P450 family 3 subfamily A member 4 (CYP3A4) small molecule antagonists: luciferase qHTS assay (AID 1645841; active = well fitted curve in the direction sought with a large enough effect in the repeat runs; an effect the other way counts as inactive or inconclusive; also: nearly all actives have a fitted effect of over 45% in size); conditions: P450-Glo CYP3A4 enzyme assay, luciferin luminescence; series mostly up to 57.4 µM
Cytochrome P450 3A4 (Homo sapiens), sequence (P08684 whole entry, looked up): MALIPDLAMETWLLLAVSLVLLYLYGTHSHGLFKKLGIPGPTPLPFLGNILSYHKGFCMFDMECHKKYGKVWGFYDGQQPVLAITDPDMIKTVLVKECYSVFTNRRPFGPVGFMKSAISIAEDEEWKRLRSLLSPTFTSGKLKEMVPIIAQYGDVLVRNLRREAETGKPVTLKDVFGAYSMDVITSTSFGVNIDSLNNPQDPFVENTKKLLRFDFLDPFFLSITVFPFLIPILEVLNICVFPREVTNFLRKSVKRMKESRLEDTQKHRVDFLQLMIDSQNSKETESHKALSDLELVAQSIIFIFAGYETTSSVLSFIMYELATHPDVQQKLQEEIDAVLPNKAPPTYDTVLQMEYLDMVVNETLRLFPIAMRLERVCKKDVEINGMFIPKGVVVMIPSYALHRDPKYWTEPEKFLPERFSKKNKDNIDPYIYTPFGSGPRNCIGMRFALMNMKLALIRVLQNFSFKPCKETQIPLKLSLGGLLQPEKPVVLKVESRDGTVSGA
Method in brief: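 Luminescent CYP3A4 activity readout: compounds plus enzyme-substrate mix 10 min at room temperature, reaction started with NADPH regenerating system for 1 h, stopped with detection reagent, read after 20 min. Ketoconazole served as control.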

[9] = NCATS anti-infectives library activity on HEK293 viability as a counter-qHTS vs the C. elegans viability qHTS (AID 1745854); conditions: HEK293 viability counter-screen; series mostly up to 41.8 µM;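 also: HEK293 cells exposed to compounds for 24 hr before the viability read; % is scaled to controls: 0 for no effect and ±100 for the full control effect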
Method in brief: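 HEK293 cells (1,500/well) exposed 24 hr at 37C to 1:5 titrations, up to 41.7 uM final; counter-screen to a C. elegans viability qHTS. Viability by CellTiter-Glo luminescence after 10 min at room temperature; digitonin as control.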

[10] = NCATS anti-infectives library activity on the primary C. elegans qHTS viability assay (AID 1745855; calls by dose curve); conditions: C. elegans worm area imaging, day 7; at 41.8 µM (top of the series) unless noted
Method in brief: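 Viability read-out is GFP fluorescence of PE254-GFP-FLuc C. elegans, measured by laser cytometry (488 nm) at day 0, 3 and 7. Ten L1 worms per well were incubated 7 days at 21 °C with compounds and bacterial capsules in S medium.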

[11] = biological target: Rap guanine nucleotide exchange factor 3 (Homo sapiens) (UniProt O95398); assay: Confirmatory qHTS for antagonist of cAMP-regulated guanine nucleotide exchange factor 3 (EPAC1) (AID 1645880); conditions: EPAC1 Rap1B-BODIPY-GDP exchange, fluorescence; series mostly up to 115 µM;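 also: plate controls were DMSO only for no effect and full effect of the ATA control for full effect; nearly all actives have a fitted effect of over 55% in size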
Rap guanine nucleotide exchange factor 3 (Homo sapiens), sequence (O95398 whole entry, looked up): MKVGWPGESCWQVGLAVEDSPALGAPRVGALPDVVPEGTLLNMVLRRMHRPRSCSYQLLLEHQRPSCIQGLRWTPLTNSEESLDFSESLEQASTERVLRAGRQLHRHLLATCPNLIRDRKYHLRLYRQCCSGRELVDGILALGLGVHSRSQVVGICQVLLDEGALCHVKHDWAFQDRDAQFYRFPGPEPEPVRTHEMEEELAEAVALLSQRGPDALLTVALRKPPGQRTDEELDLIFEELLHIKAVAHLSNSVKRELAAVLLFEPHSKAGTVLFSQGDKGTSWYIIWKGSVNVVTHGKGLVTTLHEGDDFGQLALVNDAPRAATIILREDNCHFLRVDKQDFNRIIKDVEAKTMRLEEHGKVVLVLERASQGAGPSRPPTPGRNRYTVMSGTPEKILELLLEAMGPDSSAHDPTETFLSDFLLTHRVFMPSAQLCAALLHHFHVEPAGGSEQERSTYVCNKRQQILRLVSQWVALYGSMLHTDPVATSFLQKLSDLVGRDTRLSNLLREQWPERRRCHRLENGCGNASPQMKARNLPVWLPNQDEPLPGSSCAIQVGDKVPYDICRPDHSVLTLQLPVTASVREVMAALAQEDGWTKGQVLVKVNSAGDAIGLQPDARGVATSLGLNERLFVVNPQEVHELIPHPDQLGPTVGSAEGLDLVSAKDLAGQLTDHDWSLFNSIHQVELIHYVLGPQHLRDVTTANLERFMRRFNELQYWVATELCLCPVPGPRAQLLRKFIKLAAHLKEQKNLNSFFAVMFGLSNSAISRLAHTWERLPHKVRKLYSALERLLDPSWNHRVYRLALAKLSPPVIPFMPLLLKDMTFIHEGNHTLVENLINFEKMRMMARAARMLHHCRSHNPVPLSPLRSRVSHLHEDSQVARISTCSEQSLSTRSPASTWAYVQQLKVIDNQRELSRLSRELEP
Method in brief: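 Nucleotide exchange uses 100 nM EPAC1, 250 nM RAP1B-BODIPY-GDP and 50 uM GDP, with compounds in a concentration-titration series. After 5 min at room temperature, fluorescence (480 nm ex/540 nm em) is read every 5 min for 30 min. Data are normalized to control ATA and DMSO.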

[12] = biological target: Rap guanine nucleotide exchange factor 3 (Homo sapiens) (UniProt O95398); assay: Confirmatory qHTS for agonist of cAMP-regulated guanine nucleotide exchange factor 3 (EPAC1) (AID 1645881); conditions: EPAC1 Rap1B BODIPY-GDP exchange fluorescence, 100% = cAMP control response; series mostly up to 154 µM;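 also: EPAC1 catalysed release of BODIPY-GDP from Rap1B seen as fluorescence loss; nearly all actives have a fitted effect of over 75% in size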
[13] = biological target: Rap guanine nucleotide exchange factor 4 (Homo sapiens) (UniProt Q8WZA2); assay: Confirmatory qHTS for agonist of cAMP-regulated guanine nucleotide exchange factor 4 (EPAC2) (AID 1645884); conditions: EPAC2 GEF activity, Rap1B-BODIPY-GDP fluorescence, percent relative to cAMP agonist control; series mostly up to 154 µM;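 also: nucleotide exchange releases bodipy-GDP from Rap1 and this lowers its fluorescence; % is scaled to controls: 0 for no effect and ±100 for the full control effect; nearly all actives have a fitted effect of over 65% in size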
Rap guanine nucleotide exchange factor 4 (Homo sapiens), sequence (Q8WZA2 whole entry, looked up): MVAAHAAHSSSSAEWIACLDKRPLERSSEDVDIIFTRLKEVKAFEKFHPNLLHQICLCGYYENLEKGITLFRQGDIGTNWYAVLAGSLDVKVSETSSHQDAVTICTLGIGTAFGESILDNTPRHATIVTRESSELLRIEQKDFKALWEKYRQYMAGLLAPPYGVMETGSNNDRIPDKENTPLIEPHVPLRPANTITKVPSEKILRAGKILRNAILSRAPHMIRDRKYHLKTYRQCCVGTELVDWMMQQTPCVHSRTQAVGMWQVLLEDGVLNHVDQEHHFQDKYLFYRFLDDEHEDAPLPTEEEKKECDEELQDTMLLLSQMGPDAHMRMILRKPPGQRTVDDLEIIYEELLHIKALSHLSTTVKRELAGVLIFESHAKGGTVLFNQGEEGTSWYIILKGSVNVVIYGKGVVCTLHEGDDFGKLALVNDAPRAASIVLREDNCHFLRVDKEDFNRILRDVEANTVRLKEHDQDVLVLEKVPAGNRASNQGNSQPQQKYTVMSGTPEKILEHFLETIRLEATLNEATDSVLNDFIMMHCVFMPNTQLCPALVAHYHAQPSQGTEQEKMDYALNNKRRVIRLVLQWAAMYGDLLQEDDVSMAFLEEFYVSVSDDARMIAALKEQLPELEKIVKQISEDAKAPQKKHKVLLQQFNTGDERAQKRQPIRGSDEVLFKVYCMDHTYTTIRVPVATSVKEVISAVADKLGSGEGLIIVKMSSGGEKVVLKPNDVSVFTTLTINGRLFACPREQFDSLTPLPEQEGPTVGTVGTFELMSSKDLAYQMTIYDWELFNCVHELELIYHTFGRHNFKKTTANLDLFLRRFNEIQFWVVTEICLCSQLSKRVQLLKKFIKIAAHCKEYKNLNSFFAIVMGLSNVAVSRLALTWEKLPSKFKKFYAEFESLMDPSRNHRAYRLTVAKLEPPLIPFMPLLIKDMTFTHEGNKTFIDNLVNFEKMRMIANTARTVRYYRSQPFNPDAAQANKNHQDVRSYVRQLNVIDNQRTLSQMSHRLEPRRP

[14] = biological target: Rap guanine nucleotide exchange factor 4 (Homo sapiens) (UniProt Q8WZA2); assay: Confirmatory qHTS for antagonist of cAMP-regulated guanine nucleotide exchange factor 4 (EPAC2) (AID 1645885); conditions: EPAC2 Rap1B-BODIPY-GDP exchange fluorescence, biochemical; series mostly up to 114 µM; also: % is scaled to controls: 0 for no effect and ±100 for the full control effect; nearly all actives have a fitted effect of over 25% in size

CN1CCC(OC(c2ccccc2)c2ccccc2)CC1
inactive: max response [1] 7.61% | Potency [2]

CCOC(=O)Nc1ccc2c(c1)N(C(=O)CCN1CCOCC1)c1ccccc1S2
inactive: Potency [3] | Potency [4]

CCC1NC(=O)c2cc(S(N)(=O)=O)c(Cl)cc2N1 (configuration not stated)
inactive: Potency [3] | Potency [4]

CCNC(=O)NCc1cccc(Cl)c1
inactive: Potency [3] | Potency [4] | Potency [5] | Potency [6] | Potency [2]

CCOC(=O)c1c(N)sc2c1CCN(Cc1ccccc1)C2
active: Potency [5] 9.8 nM | Potency [6] 8.71 µM | Potency [2] 16.8 µM
inactive: Potency [3] | Potency [4]

C=CCN1CCc2nc(N)sc2CC1
inactive: max response [1] -7.52% | Potency [4] | Potency [5] | Potency [6] | Potency [2] | Potency [7]

COc1cc(C(=S)N2CCOCC2)ccc1O
inactive: Potency [3] | Potency [4] | Potency [5] | Potency [6]

CN(CCCN1c2ccccc2CCc2ccccc21)CC(=O)c1ccc(Cl)cc1
active: Potency [5] 6090 nM | Potency [6] 12.1 µM
inactive: max response [1] 24.4%

N#C/C(=C1\SCC(c2ccccc2Cl)S1)n1ccnc1 (configuration not stated)
inactive: Potency [3] | Potency [4]
active: Potency [5] 275 nM | Potency [6] 1.55 µM

NS(=O)(=O)c1cc(C(=O)O)cc(N2CCCC2)c1Oc1ccccc1
inactive: Potency [3] | Potency [4] | Potency [5] | Potency [6] | Potency [2]

CC(C)(C)NCC(O)COc1cccc2c1C[C@H](O)[C@H](O)C2 (some centres not stated)
inactive: Potency [3] | Potency [4] | Potency [5] | Potency [8] | Potency [2] | Potency [7]

c1ccc(-c2nc[nH]c2-c2ccccc2)cc1
inactive: Potency [3] | Potency [4]

NCCNc1cccc2ccccc12
inactive: Potency [3] | Potency [4]
active: Potency [5] 7760 nM

CC(=O)O[C@]1(C(C)=O)CC[C@H]2[C@@H]3C=C(Cl)C4=CC(=O)CC[C@]4(C)[C@H]3CC[C@@]21C
inactive: Potency [3] | Potency [4] | Potency [5]

CC[N+](C)(CC)CCOC(=O)C(O)(c1ccccc1)C1CCCCC1 (configuration not stated)
active: Potency [5] 776 nM
inactive: Potency [3] | Potency [4] | Potency [6] | Potency [2]

NS(=O)(=O)Cc1noc2ccccc12
inactive: Potency [3] | Potency [4] | Potency [5] | Potency [8] | Potency [6] | Potency [7]

CCCN(CCc1cccs1)[C@H]1CCc2c(O)cccc2C1
inactive: Potency [3] | Potency [4] | Potency [6]
active: Potency [5] 169 nM and 195 nM

O=S(c1cc(Cl)cc(Cl)c1O)c1cc(Cl)cc(Cl)c1O
inactive: Potency [3]

O=C1C(=O)c2ccccc2C(O)=C1C1CCC(c2ccc(Cl)cc2)CC1 (configuration not stated)
inactive: Potency [3] | Potency [4] | Potency [5] | Potency [8] | Potency [6] | Potency [2] | Potency [7] | outcome [9] | outcome [10]

CCOc1cc(OCC)c(C(=O)CCC(=O)O)cc1OCC
inactive: max response [1] 24.8% | Potency [4] | Potency [5] | Potency [6] | Potency [2] | Potency [7]

CCc1cc(Cl)c(OC)c(C(=O)NC[C@@H]2CCCN2CC)c1O
active: Potency [5] 219 nM
inactive: Potency [3] | Potency [4] | Potency [6]

CC(=O)OC[C@H]1O[C@@H](n2ncc(=O)[nH]c2=O)[C@H](OC(C)=O)[C@@H]1OC(C)=O
inactive: Potency [3] | Potency [4] | Potency [6]
active: Potency [5] 7760 nM

O=C(Nc1cccc(C2=NCCN2)c1)Nc1cccc(C2=NCCN2)c1
active: Potency [2] 10.3 µM
inactive: Potency [3] | Potency [4] | Potency [5] | Potency [6]

CC(=O)OCC1=C(C(=O)O)N2C(=O)[C@@H](NC(=O)CSc3ccncc3)[C@H]2SC1
active: Potency [5] 13800 nM | Potency [6] 11 µM
inactive: Potency [3] | Potency [4]

Nc1ccc(S(=O)(=O)NCc2ccccc2)cc1
inactive: Potency [3] | Potency [4] | Potency [5] | Potency [6] | Potency [2] | Potency [7]

CCOc1ccc(NC(C)=O)cc1
inactive: Potency [3] | Potency [4] | Potency [5] | Potency [6] | Potency [2] | Potency [7]

Cn1c(=O)c2[nH]c(Br)nc2n(C)c1=O
inactive: Potency [3] | Potency [4] | Potency [5] | Potency [6] | Potency [2] | Potency [7]

CCc1ccc(C(=O)C(C)CN2CCCCC2)cc1 (configuration not stated)
inactive: Potency [3] | Potency [4] | Potency [6]
active: Potency [5] 871 nM | Potency [7] 23.7 µM

Cl/C(=C\n1cncn1)c1ccc(Cl)cc1Cl
inactive: Potency [3] | Potency [4] | Potency [2] | Potency [7] | Potency [11] | outcome [12] | outcome [13] | Potency [14]
active: Potency [5] 4900 nM | Potency [6] 11 µM

Cc1cc2c(OCC(CNC(C)(C)C)OC(=O)c3ccccc3)cccc2[nH]1 (configuration not stated)
inactive: Potency [3] | Potency [4] | Potency [2] | Potency [7]
active: Potency [5] 246 nM | Potency [6] 3.47 µM

CC(C)(C)CC(C)(C)c1ccc(O)c(-n2nc3ccccc3n2)c1
inactive: Potency [3] | Potency [4] | Potency [5] | Potency [2] | Potency [7]
active: Potency [6] 10.7 µM and 6.92 µM

CNCCc1ccccn1
inactive: Potency [3] | Potency [4] | Potency [5] | Potency [6] | Potency [2] | Potency [7]

O=C1C(O)=C(O)C(=O)C(O)=C1O
inactive: Potency [3] | Potency [4] | Potency [5] | Potency [6] | Potency [2] | Potency [7]
